In this assay the target is furin, P09958. Briefly: furin cleavage Z-score vs untreated control; higher = more cleavage, active = 3.5 or more, inactive = 1 or less, 8 variable residues between constant flanks. In short, it runs like this: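 Magnetic beads held 8-mer peptides by the N-terminus, each fused to a cDNA oligonucleotide, and purified furin was added for 7.5, 15 or 30 min. Released DNA was sequenced after PCR adapter tagging. The cleavage Z-score is the log count relative to furin-free reactions, lowess-adjusted and divided by median absolute deviation.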

This is one part of the list. The true hit rate is not given.
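Also: purified furin at 1:10 enzyme:substrate in 50 mM HEPES pH 7.5.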

Chain of furin, P09958 (P09958 whole entry, the tested form may be a part): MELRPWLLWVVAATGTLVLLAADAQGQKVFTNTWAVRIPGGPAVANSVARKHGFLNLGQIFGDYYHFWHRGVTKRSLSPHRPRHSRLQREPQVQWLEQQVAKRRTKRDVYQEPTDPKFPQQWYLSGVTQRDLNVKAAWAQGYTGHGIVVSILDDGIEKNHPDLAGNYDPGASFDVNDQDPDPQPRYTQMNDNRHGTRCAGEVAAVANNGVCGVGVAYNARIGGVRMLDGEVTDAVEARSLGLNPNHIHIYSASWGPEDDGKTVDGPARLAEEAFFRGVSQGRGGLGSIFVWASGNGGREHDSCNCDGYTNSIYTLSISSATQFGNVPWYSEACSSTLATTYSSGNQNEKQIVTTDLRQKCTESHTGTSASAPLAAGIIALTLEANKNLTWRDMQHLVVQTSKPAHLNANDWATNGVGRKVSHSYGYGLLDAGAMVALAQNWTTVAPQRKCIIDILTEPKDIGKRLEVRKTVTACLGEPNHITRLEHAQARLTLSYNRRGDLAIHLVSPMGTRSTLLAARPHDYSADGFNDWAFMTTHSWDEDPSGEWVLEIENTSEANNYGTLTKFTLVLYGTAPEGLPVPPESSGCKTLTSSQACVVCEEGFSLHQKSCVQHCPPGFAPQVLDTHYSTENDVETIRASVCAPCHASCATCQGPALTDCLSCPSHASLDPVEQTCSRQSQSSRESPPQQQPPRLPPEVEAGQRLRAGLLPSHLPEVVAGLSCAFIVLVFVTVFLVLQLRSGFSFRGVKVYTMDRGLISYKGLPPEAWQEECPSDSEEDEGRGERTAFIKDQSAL

B1: HC767 (peptide)
chain: CANSSPPVVPAGNASASA
Take B1: the “furin cleavage Z-score” value reads like this: (7.5 min) -0.356 (inactive); (15 min) 1.59; (30 min) -0.293 (inactive).

B2: HC1169 (peptide)
chain: CAGVWRVDGIAGNASASA
For B2, the “furin cleavage Z-score” value (7.5 min) was -0.937 (inactive), the “furin cleavage Z-score” value (15 min) was 0.416 (inactive) and the “furin cleavage Z-score” value (30 min) is -0.826 (inactive).

B3: HC1961 (peptide)
chain: CANCTTPCSGAGNASASA
For B3, the “furin cleavage Z-score” value is, setting by setting: (7.5 min) -0.578 (inactive); (15 min) -3.89 (inactive); (30 min) 1.28.

B4: FS-2356 (peptide)
chain: CARPAREVDRAGNASASA
Take B4: the “furin cleavage Z-score” value (7.5 min) was 5.34 (active), the “furin cleavage Z-score” value (15 min) is 5.29 (active) and the “furin cleavage Z-score” value (30 min) was 4.96 (active).

B5: FS-2469 (peptide)
chain: CARVARTVDRAGNASASA
For B5, the “furin cleavage Z-score” value reads like this: (7.5 min) 5.8 (active); (15 min) 7.75 (active); (30 min) 8.43 (active).

B6: FS-1953 (peptide)
chain: CARHARNVDRAGNASASA
For the sequence B6, the “furin cleavage Z-score” value was 6.92 (active) (7.5 min), 10.7 (active) (15 min) and 9.36 (active) (30 min).

B7: FS-1716 (peptide)
chain: CARHRKNVDRAGNASASA
Turning to B7, the “furin cleavage Z-score” value (7.5 min) is -0.386 (inactive), the “furin cleavage Z-score” value (15 min) is 1.53 and the “furin cleavage Z-score” value (30 min) was found to be 1.32.

B8: FS-3155 (peptide)
chain: CARHARQASEAGNASASA
Consider B8, for which the “furin cleavage Z-score” value is 1.74 (7.5 min), 4.48 (active) (15 min) and 5.03 (active) (30 min).

B9: FS-2210 (peptide)
chain: CARHARFGKKAGNASASA
For the sequence B9, the “furin cleavage Z-score” value was 0.851 (inactive) (7.5 min), -1.52 (inactive) (15 min) and 1.21 (30 min).

B10: NG5 (peptide)
chain: CAMKYEIASEAGNASASA
B10: the “furin cleavage Z-score” value is -0.26 (inactive) (7.5 min), -1.67 (inactive) (15 min) and 0.146 (inactive) (30 min).

B11: HC1167 (peptide)
chain: CARGYKGVWRAGNASASA
On to B11, for which the “furin cleavage Z-score” value runs as follows: (7.5 min) 0.51 (inactive); (15 min) 0.617 (inactive); (30 min) -0.00561 (inactive).

B12: HC1859 (peptide)
chain: CATPPCSGSWAGNASASA
For B12, the “furin cleavage Z-score” value was -0.56 (inactive) (7.5 min), -0.533 (inactive) (15 min) and -0.721 (inactive) (30 min).

B13: HC522 (peptide)
chain: CAFLLLADARAGNASASA
Consider B13, for which the “furin cleavage Z-score” value reads like this: (7.5 min) -0.934 (inactive); (15 min) -0.696 (inactive); (30 min) -0.66 (inactive).

B14: HC972 (peptide)
chain: CAPLLYRLGAAGNASASA
Take B14: the “furin cleavage Z-score” value by setting is: (7.5 min) 0.619 (inactive); (15 min) -1.01 (inactive); (30 min) 0.0559 (inactive).

B15: HC1440 (peptide)
chain: CAMAKNEVFCAGNASASA
Turning to B15, the “furin cleavage Z-score” value is 0.471 (inactive) (7.5 min), 0.162 (inactive) (15 min) and 0.531 (inactive) (30 min).

B16: HC312 (peptide)
chain: CAGCNCSIYPAGNASASA
Turning to B16, the “furin cleavage Z-score” value reads like this: (7.5 min) 0.264 (inactive); (15 min) -0.894 (inactive); (30 min) 0.418 (inactive).

B17: FS-805 (peptide)
chain: CAITARYHRDAGNASASA
As to B17, the “furin cleavage Z-score” value reads like this: (7.5 min) 2.27; (15 min) 3.38; (30 min) 4.17 (active).

B18: FS-1537 (peptide)
chain: CAIVARNHRDAGNASASA
For the sequence B18, the “furin cleavage Z-score” value by setting is: (7.5 min) 4.29 (active); (15 min) 3.17; (30 min) 2.88.

B19: FS-1261 (peptide)
chain: CARKPRVKRPAGNASASA
With B19, the “furin cleavage Z-score” value by setting is: (7.5 min) 1.31; (15 min) 0.832 (inactive); (30 min) 1.57.

B20: FS-3138 (peptide)
chain: CASSRRDSSWAGNASASA
As to B20, the “furin cleavage Z-score” value (7.5 min) is -0.452 (inactive), the “furin cleavage Z-score” value (15 min) was -0.483 (inactive) and the “furin cleavage Z-score” value (30 min) is -0.978 (inactive).

B21: FS-1604 (peptide)
chain: CAPWNRKNRQAGNASASA
B21: the “furin cleavage Z-score” value is -0.25 (inactive) (7.5 min), 0.846 (inactive) (15 min) and 3.14 (30 min).

B22: FS-1400 (peptide)
chain: CARKPKRKRWAGNASASA
For B22, the “furin cleavage Z-score” value was 8.47 (active) (7.5 min), 10.9 (active) (15 min) and 7.59 (active) (30 min).

B23: FS-1337 (peptide)
chain: CAHKHRSNRQAGNASASA
Turning to B23, the “furin cleavage Z-score” value (7.5 min) turned out to be 1.05, the “furin cleavage Z-score” value (15 min) is 3.88 (active) and the “furin cleavage Z-score” value (30 min) is 1.67.

B24: FS-1456 (peptide)
chain: CAGKRRSRRQAGNASASA
B24: the “furin cleavage Z-score” value by setting is: (7.5 min) 9.9 (active); (15 min) 10.6 (active); (30 min) 6.67 (active).

B25: FS-193 (peptide)
chain: CASKRRDKRWAGNASASA
For B25, the “furin cleavage Z-score” value (7.5 min) was 8.33 (active), the “furin cleavage Z-score” value (15 min) was 9.38 (active) and the “furin cleavage Z-score” value (30 min) is 9.36 (active).

B26: HC1913 (peptide)
chain: CATTPCSGRWAGNASASA
In the case of B26, the “furin cleavage Z-score” value was -1.94 (inactive) (7.5 min), 0.288 (inactive) (15 min) and -0.595 (inactive) (30 min).

B27: HC1151 (peptide)
chain: CAWDWICEVLAGNASASA
With B27, the “furin cleavage Z-score” value is, setting by setting: (7.5 min) -0.473 (inactive); (15 min) 1.19; (30 min) 1.97.

B28: HC847 (peptide)
chain: CAIPFYGKAIAGNASASA
Take B28: the “furin cleavage Z-score” value (7.5 min) is -0.737 (inactive), the “furin cleavage Z-score” value (15 min) is -1.38 (inactive) and the “furin cleavage Z-score” value (30 min) was 0.0496 (inactive).

B29: HC1628 (peptide)
chain: CAGGRAAICGAGNASASA
For B29, the “furin cleavage Z-score” value reads like this: (7.5 min) -1.4 (inactive); (15 min) -1.23 (inactive); (30 min) -0.629 (inactive).

B30: HC1563 (peptide)
chain: CATRDPTTPLAGNASASA
Turning to B30, the “furin cleavage Z-score” value was 0.197 (inactive) (7.5 min), -2.67 (inactive) (15 min) and -1.41 (inactive) (30 min).

B31: HC1601 (peptide)
chain: CAPIIQRLHGAGNASASA
Regarding B31, the “furin cleavage Z-score” value is -1.06 (inactive) (7.5 min), -0.433 (inactive) (15 min) and -1.21 (inactive) (30 min).

B32: FS-698 (peptide)
chain: CANVVRARRQAGNASASA
Turning to B32, the “furin cleavage Z-score” value is, setting by setting: (7.5 min) 12.8 (active); (15 min) 12 (active); (30 min) 10.3 (active).

B33: FS-1412 (peptide)
chain: CASKRRSRRQAGNASASA
Turning to B33, the “furin cleavage Z-score” value reads like this: (7.5 min) 8.55 (active); (15 min) 8.01 (active); (30 min) 5.96 (active).

B34: HC2161 (peptide)
chain: CANVVTSTWVAGNASASA
With B34, the “furin cleavage Z-score” value reads like this: (7.5 min) -0.344 (inactive); (15 min) 0.91 (inactive); (30 min) 0.172 (inactive).

B35: FS-1487 (peptide)
chain: CASKRRARRQAGNASASA
In the case of B35, the “furin cleavage Z-score” value is 7.99 (active) (7.5 min), 8.93 (active) (15 min) and 6.94 (active) (30 min).

B36: HC1417 (peptide)
chain: CAPPHSAKSKAGNASASA
In the case of B36, the “furin cleavage Z-score” value was -1.76 (inactive) (7.5 min), -0.582 (inactive) (15 min) and -0.397 (inactive) (30 min).

B37: HC1930 (peptide)
chain: CATTPCSGSVAGNASASA
Turning to B37, the “furin cleavage Z-score” value was 0.2 (inactive) (7.5 min), 0.581 (inactive) (15 min) and 1.22 (30 min).

B38: HC194 (peptide)
chain: CAKARRPEGRAGNASASA
Take B38: the “furin cleavage Z-score” value was -0.782 (inactive) (7.5 min), -1.19 (inactive) (15 min) and -0.268 (inactive) (30 min).

B39: HC888 (peptide)
chain: CANTCVTQTVAGNASASA
Take B39: the “furin cleavage Z-score” value is -0.737 (inactive) (7.5 min), -1.07 (inactive) (15 min) and -1.56 (inactive) (30 min).

B40: HC1054 (peptide)
chain: CAIASLMAFTAGNASASA
Take B40: the “furin cleavage Z-score” value is -0.654 (inactive) (7.5 min), -1.12 (inactive) (15 min) and 0.0832 (inactive) (30 min).

B41: FS-3107 (peptide)
chain: CARTKRLAIFAGNASASA
Take B41: the “furin cleavage Z-score” value is, setting by setting: (7.5 min) 3.35; (15 min) 5.86 (active); (30 min) 5.79 (active).

B42: FS-1689 (peptide)
chain: CARDDRSTSFAGNASASA
In the case of B42, the “furin cleavage Z-score” value was 1.2 (7.5 min), -0.677 (inactive) (15 min) and 2.85 (30 min).

B43: FS-1976 (peptide)
chain: CARTKRYFAKAGNASASA
Take B43: the “furin cleavage Z-score” value runs as follows: (7.5 min) 0.407 (inactive); (15 min) 1.7; (30 min) 4.11 (active).

B44: FS-2823 (peptide)
chain: CARTKKAKMKAGNASASA
Consider B44, for which the “furin cleavage Z-score” value is -1.45 (inactive) (7.5 min), -0.415 (inactive) (15 min) and -0.644 (inactive) (30 min).

B45: DV6 (peptide)
chain: CAGLKRGGAKAGNASASA
For the sequence B45, the “furin cleavage Z-score” value is, setting by setting: (7.5 min) 0.716 (inactive); (15 min) 0.513 (inactive); (30 min) -0.692 (inactive).

B46: FS-2190 (peptide)
chain: CARTKRSAFFAGNASASA
Regarding B46, the “furin cleavage Z-score” value was 7.39 (active) (7.5 min), 8.86 (active) (15 min) and 9.07 (active) (30 min).

B47: FS-2313 (peptide)
chain: CARTKRDYDFAGNASASA
With B47, the “furin cleavage Z-score” value runs as follows: (7.5 min) 5.48 (active); (15 min) 7.94 (active); (30 min) 9.08 (active).

B48: FS-2314 (peptide)
chain: CARTKRLTAQAGNASASA
Turning to B48, the “furin cleavage Z-score” value reads like this: (7.5 min) -0.31 (inactive); (15 min) 0.417 (inactive); (30 min) 1.3.
